Source: PubChem BioAssay
Sampled rows, rich in hits. Any-hit rate of the full collection: about 4.9%.
Calb FLC: C. albicans growth inhibition with fluconazole, primary screen, CaCi-2 strain, Alamar Blue fluorescence. C. albicans CaCi-2 (fluconazole-resistant clinical isolate) + fluconazole, 48 h. 300,000 compounds, 0.57% hits. growth inhibition, % (test concentration not listed);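 active = growth inhibition above about 58% in most replicates, limit read from the data, passing the limit was not always enough; inconclusive = exactly half the replicates above a set limit; inactive = most replicates below a set limit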;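 also: all wells also contain fluconazole at 8 µg/ml as a sub-toxic cotreatment; 0% = median of DMSO wells and 100% = median of geldanamycin control wells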
Beta apoptosis: inhibitors of cytokine-induced beta cell apoptosis, primary screen, luminescence | 300,000 compounds, 0.8% hits | protection from apoptosis, % (concentration not given with the values) | INS-1E cytokine-induced death, ATP luminescence, 48 h; percent of positive-control rescue, neutral wells zero | AID 435005, 2010;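 active = Every replicate reaches about 75%, or at least half do and their mean reaches it too, limit read from the data; inconclusive = At least half of replicates reach the limit but their mean does not; inactive = Under half of replicates reach the limit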;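 also: 0% = cytokine-treated negative control wells and 100% = positive control rescue; higher means more ATP so stronger rescue from cytokine killing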
PP1 counter: PP1-alpha phosphatase inhibitors, primary screen, counter-screen for PP5 inhibitor project, biochemical, fluorescence, OMFP substrate, single point; inhibition, % at 6.7 µM; 320,000 compounds, 0.9% hits; Serine/threonine-protein phosphatase PP1-alpha catalytic subunit (Homo sapiens), P62136; purified PP1alpha; AID 2235, 2010;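 active = inhibition above the mean inhibition of all tested compounds plus 3 SD, computed separately for each screening campaign, cut at about 15% in these data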
PP5 inh: PP5 phosphatase inhibitors, primary screen, biochemical, fluorescence. AID 1987, 2009. Serine/threonine-protein phosphatase 5 (Homo sapiens), P53041. 320,000 compounds, 0.18% hits. purified PP5c, OMFP substrate fluorescence. inhibition, % at 6.7 µM;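 active = inhibition above the campaign's mean inhibition across all tested compounds plus 3 SD, cut at about 9.5% in these data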;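 also: 0% = DMSO only and 100% = 100 µM cantharidin control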
Target sequence (P53041 whole entry, looked up): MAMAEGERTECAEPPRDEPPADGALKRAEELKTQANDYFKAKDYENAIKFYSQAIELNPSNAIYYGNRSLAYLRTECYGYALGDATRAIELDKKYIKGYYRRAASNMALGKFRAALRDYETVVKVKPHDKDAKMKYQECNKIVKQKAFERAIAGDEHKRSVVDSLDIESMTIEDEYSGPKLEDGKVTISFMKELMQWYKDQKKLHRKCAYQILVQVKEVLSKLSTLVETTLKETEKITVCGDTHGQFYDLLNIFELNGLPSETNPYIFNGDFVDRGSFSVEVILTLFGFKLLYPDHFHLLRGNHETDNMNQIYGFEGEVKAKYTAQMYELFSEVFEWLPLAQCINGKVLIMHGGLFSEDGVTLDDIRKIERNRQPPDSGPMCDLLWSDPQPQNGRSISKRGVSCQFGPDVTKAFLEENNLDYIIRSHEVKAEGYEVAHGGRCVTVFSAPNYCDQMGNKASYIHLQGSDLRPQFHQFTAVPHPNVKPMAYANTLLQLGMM
CSC inhib: cancer stem cell viability inhibitors, primary screen, luminescence; cancer stem cell-like cells viability; inhibition, % at 7.5 µM; 300,000 compounds, 1.1% hits; in the data active = inhibition above about 75%; inconclusive = no clear call, values can overlap the other calls; tested in HMLE shEcad cells
Mdm2-MdmX inh: inhibitors of human Mdm2-MdmX association, primary screen, cell-based, luminescence, split luciferase, SaOS-2, uHTS; 330,000 compounds, 3% hits; SaOS-2 split-luciferase Mdm2/MdmX complementation; Protein Mdm4 (Homo sapiens) + E3 ubiquitin-protein ligase Mdm2 (Homo sapiens), …; inhibition, % at 8 µM;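 active = inhibition of at least 50% at 8 µM in the primary screen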
Mdm2-MdmX conf: Mdm2-MdmX complex disruptors, retested hits, confirmation, luminescence, single concentration; shares compounds with Mdm2-MdmX inh; inhibition, % at 8 µM; Mdm2-MdmX binding, luminescent assay; 10,000 compounds, 55% hits; AID 489028, 2010; in the data active = inhibition above about 40%
Full FLuc ctr: full-length luciferase signal inhibition, confirmation, counter-screen for Mdm2/MdmX interaction inhibitor project, cell-based, single concentration, SaOS-2; shares compounds with Mdm2-MdmX inh; SaOS-2 full-length luciferase counterscreen, luminescence; inhibition, % at 8 µM; 6,200 compounds, 77% hits; AID 504607, 2011;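 active = mean inhibition at 8 µM reaching about 37%, which flags the compound as non-specific, limit read from the data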;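 also: p53-null SaOS-2 cells with luciferase driven by a doxycycline-inducible promoter; compound on cells about two nights before reading with doxycycline added after day one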
The depositor's hits bear a star; ? = inconclusive; · = no result given.

SMILES	Calb FLC	Beta apoptosis	PP1 counter	PP5 inh	CSC inhib	Mdm2-MdmX inh	Mdm2-MdmX conf	Full FLuc ctr
FC(F)(F)c1cc(CCN2C(=S)NC[C@@H]2Cc2ccccc2)cc(C(F)(F)F)c1	-9	1	1	4	65	-18	·	·
COc1cc2c(cc1NC(=O)c1cc(-c3ccncc3)nc3ccc(C)cc13)oc1ccccc12	22	50	-2	0	37	51*	9	·
O=C1OC[C@H]2CCCN2C(=O)[C@@H](CC(=O)N(CCO)Cc2ccccc2)C/C=C\C[C@H]1Cc1ccc(F)cc1	·	-8	·	·	-19	30	·	·
CCOc1cccc2sc(N(CCCN(C)C)C(=O)c3ccc(S(=O)(=O)N(C)c4ccccc4)cc3)nc12	-11	-13	3	4	·	42	·	·
Cc1cnn(-c2cc(N/N=C/c3ccccc3)ncn2)c1	-14	3	4	-2	-7	5	·	·
Cc1ccc(C)c(N2CCN(CCCNC(=O)Cn3cccc3C(=O)c3ccccc3C)CC2)c1	2	10	-2	4	16	90*	66*	43*
CCCCNc1c(-c2cccc(-c3ccc(OC)cc3)c2)nc2cc(C)ccn12	·	56	·	·	·	92*	-1	·
Cc1noc(-c2ccc(C(F)(F)F)cc2)c1NC(=O)Nc1ccc(Cl)cc1	-7	105*	-3	2	52	95*	76*	24
CC(C)(C)C1C/C(=C/c2ccccn2)C(=O)/C(=C/c2ccccn2)C1 (stereo not drawn)	1	109*	1	7	67	100*	100*	51*
CCOc1ccc(C(=O)Nc2cc(-c3nc4ccccc4[nH]3)ccc2Cl)cc1[N+](=O)[O-]	-6	10	4	3	?	93*	23	·
COc1ccc(-c2c([C@H]3[C@H]4C=CC[C@@H](C)[C@@H]4C(=O)N3Cc3ccccc3)ccc3ccccc23)cc1OC	-6	33	8	1	45	71*	20	·
NC(N)=Nc1nc(-c2ccccc2)c2cc(F)ccc2n1	4	-1	4	0	7	66*	60*	49*
N/C(=N\OC(=O)c1ccc(=O)n(Cc2ccc(Cl)cc2)c1)c1ccccn1	5	0	0	1	1	67*	34	·
O=C(Nc1ccccc1OC(F)F)c1ccc(S(=O)(=O)N2CCCC2)cc1	·	·	2	1	·	19	·	·
Nc1nc(C(c2ccccc2)c2ccccc2)cs1	-6	-6	0	0	-9	-40	·	·
Cc1nnc(NC(=O)CCS(=O)(=O)c2ccccc2)s1	-8	-11	-1	0	-6	32	·	·
CSCCC(NC(=O)c1ccc([N+](=O)[O-])cc1Cl)C(=O)OCC(=O)NC1CCCC(C)C1C (stereo not drawn)	-1	-1	0	4	-11	-34	·	·
Cc1sc(NC(=O)c2ccco2)c(C(c2cccnc2)N2CCN(c3ccc(F)cc3)CC2)c1C (stereo not drawn)	25	29	6	3	24	45	·	·
COc1cc(/C=C/C(=O)c2ccc3c(c2)OCO3)cc(OC)c1OC	·	-53	0	4	·	91*	60*	38*
COc1ccc(C2Oc3ccccc3C3=C2C(c2cccs2)n2ncnc2N3)cc1 (stereo not drawn)	9	2	8	2	53	72*	70*	30
O=S(=O)(c1ccc(Br)cc1)c1cnc2ccccc2n1	-3	-5	-1	1	14	50*	14	·
N#Cc1ccc(C(CC(=O)O)N2Cc3ccccc3C2=O)cc1 (stereo not drawn)	1	-1	2	1	-3	-1	·	·
COc1ccc(-c2cc(=O)oc3c(C)c(O)ccc23)cc1	-2	-8	-1	1	19	65*	81*	53*
C[C@@H]1CC=C[C@@H]2[C@H]1C(=O)N(Cc1ccccc1)[C@H]2c1cccc(Br)c1	·	·	·	·	·	65*	11	·
O=C(/C=C/c1ccccc1Cl)c1cccnc1	4	-2	-3	0	18	13	·	·
SMILES	Calb FLC	Beta apoptosis	PP1 counter	PP5 inh	CSC inhib	Mdm2-MdmX inh	Mdm2-MdmX conf	Full FLuc ctr
COc1ccc(C(CCNCc2ccc(OC(C)C)cc2)C(C)C)cc1 (stereo not drawn)	15	57	4	1	35	85*	39	71*
COc1ccc(OC)c(-c2nnc3n2N=C(c2ccc(OC)c(OC4CCOC4)c2)CS3)c1 (stereo not drawn)	·	19	·	·	44	68*	63*	93*
CCN(CC)c1ccc(/C=N/NC(=O)c2nnn(-c3nonc3N)c2C(C)C)c(O)c1	?	91*	9	5	10	72*	88*	16
C[C@H](NC(=O)c1ccc(C(C)(C)C)cc1)C(=O)N1CCOCC1	·	3	·	·	15	-15	·	·
CC(C)N(Cc1ccccc1)C(=O)CN1C(=O)COc2ccc(S(=O)(=O)N3CCCCCC3)cc21	3	6	5	1	11	9	·	·
CC1CCN(C(=O)Cn2nnc(-c3ccc(C(C)C)cc3)n2)CC1	-1	-7	·	·	2	34	·	·
O=C(Nc1ccc(S(=O)(=O)Nc2ncccn2)cc1)c1ccc(Cl)c([N+](=O)[O-])c1	-3	·	·	·	·	14	·	·
Cc1ccccc1C(=O)N1CCN(c2ccc(NC(=S)NC(=O)c3cccs3)cc2)CC1	23	9	4	2	49	53*	40	75*
CC(=O)Oc1cc2c(C(=O)NCCCN3CCOCC3)c(C)oc2c2ccccc12	-2	·	-2	0	-16	51*	12	·
Cn1cc(S(=O)(=O)NC2CCCCC2)c(=O)n(C)c1=O	6	·	-3	2	-12	28	·	·
O=[N+]([O-])C(/C=C(\Cl)[N+](=O)[O-])=C(N1CCCCC1)N1CCCCC1	-3	3	-2	0	4	14	·	·
Cc1cc(OCc2nc(-c3ccc(NC(=O)c4cccnc4)cc3)no2)ccc1Cl	-16	125*	0	3	-9	62*	11	·
O=C(CSc1ccccc1)Nc1nnc(C2CC2)s1	-5	-7	-12	-4	0	-5	·	·
